The record followed here is paper PMC8384837, “Expanding the binding specificity for RNA recognition by a PUF domain”.

What all share (test): yeast three-hybrid, YBZ-1, SC-Leu-His + 0.5 mM 3-AT, 4 days
What all share (conditions): tags: N-Gal4 AD-HA kept; label: inside an RPR1-promoter hybrid RNA with tandem MS2 sites; ssRNA

One assay concerns the target PUM1 PUF domain R4-GCG (Homo sapiens, UniProt Q14671 828-1176, N971G;H972C;Q975G). The gist of the method: (§1)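 Matching RNA elements and Pumilio-1 PUF domain libraries, randomized at the three base-contacting residues of every repeat, were co-expressed from a centromeric plasmid in strain YBZ-1 (LexA–MS2 coat fusion, HIS3 reporter). The repeat regions were PCR-amplified and Illumina-sequenced from cells grown four days on SC-Leu (input) or SC-Leu-His + 0.5 mM 3-AT (selection). The interaction score is the log change in variant frequency from input to selection. It is computed in log2, with a pseudocount of 1 for absent variants.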

A further assay deals with PUM1 PUF domain R4-SRY (Homo sapiens, UniProt Q14671 828-1176, N971S;H972R;Q975Y). An outline of the steps:
as §1

Another assay has as its target PUM1 PUF domain R4-SHP (Homo sapiens, UniProt Q14671 828-1176, N971S;Q975P). An outline of the steps:
as §1

The target in a further assay is PUM1 PUF domain R2-ARP (Homo sapiens, UniProt Q14671 828-1176, N899A;Y900R;Q903P). The gist of the method:
as §1

A further assay has as its target PUM1 PUF domain R5-AGR (Homo sapiens, UniProt Q14671 828-1176, C1007A;R1008G;Q1011R). The gist of the method:
as §1

For a further assay, the target named is PUM1 PUF domain R1-KGN (Homo sapiens, UniProt Q14671 828-1176, S863K;R864G;Q867N). The gist of the method:
as §1

Another assay concerns the target PUM1 PUF domain R5-DWV (Homo sapiens, UniProt Q14671 828-1176, C1007D;R1008W;Q1011V). The gist of the method:
as §1

The target in another assay is PUM1 PUF domain R7-QFY (Homo sapiens, UniProt Q14671 828-1176, S1079Q;N1080F;E1083Y). The gist of the method: as §1
For another assay, the target named is T1, PUM1 PUF domain R6-CFH (Homo sapiens, UniProt Q14671 828-1176, N1043C;Y1044F;Q1047H).
T1 sequence: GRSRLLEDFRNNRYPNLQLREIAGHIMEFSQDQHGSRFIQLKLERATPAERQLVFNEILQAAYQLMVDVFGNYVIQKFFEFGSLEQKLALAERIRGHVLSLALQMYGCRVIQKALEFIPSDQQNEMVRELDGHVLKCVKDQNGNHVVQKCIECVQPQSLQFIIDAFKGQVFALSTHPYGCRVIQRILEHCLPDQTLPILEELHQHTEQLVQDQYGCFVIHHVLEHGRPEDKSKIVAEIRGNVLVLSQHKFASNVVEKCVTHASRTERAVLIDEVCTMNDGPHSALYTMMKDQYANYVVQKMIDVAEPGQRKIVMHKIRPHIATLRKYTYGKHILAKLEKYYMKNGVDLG
An outline of the steps: as §1

Turning to “GGCUAGAACUAGUGGAUCCCCCGGCGCCCGGCGGCUCGAGCCCGGGUAAGUGUAUAUAGUCUGCAUGCCGCCGGGCGCCAUGCCUGCAGGUCGACUCUAGAAAACAUG”, the binding signal with PUM1 PUF domain R4-GCG was 2.61 log2 enrichment (interaction score); with PUM1 PUF domain R4-SRY, 0.46 log2 enrichment (interaction score); with PUM1 PUF domain R4-SHP, 5.36 log2 enrichment (interaction score).
Turning to “GGCUAGAACUAGUGGAUCCCCCGGCGCCCGGCGGCUCGAGCCCGGGUAAGUGUAAAAAGUCUGCAUGCCGCCGGGCGCCAUGCCUGCAGGUCGACUCUAGAAAACAUG”, the binding signal with PUM1 PUF domain R2-ARP was 4.42 log2 enrichment (interaction score).
Regarding “GGCUAGAACUAGUGGAUCCCCCGGCGCCCGGCGGCUCGAGCCCGGGUAAGUGUUAAUAGUCUGCAUGCCGCCGGGCGCCAUGCCUGCAGGUCGACUCUAGAAAACAUG”, in the assay with PUM1 PUF domain R5-AGR, the binding signal was 0.84 log2 enrichment (interaction score).
Take “GGCUAGAACUAGUGGAUCCCCCGGCGCCCGGCGGCUCGAGCCCGGGUAAGUGUAAAUUGUCUGCAUGCCGCCGGGCGCCAUGCCUGCAGGUCGACUCUAGAAAACAUG”: in the assay with PUM1 PUF domain R1-KGN, the binding signal was 4.31 log2 enrichment (interaction score).
With “GGCUAGAACUAGUGGAUCCCCCGGCGCCCGGCGGCUCGAGCCCGGGUAAGUGUGAAUAGUCUGCAUGCCGCCGGGCGCCAUGCCUGCAGGUCGACUCUAGAAAACAUG”, the binding signal in the assay with PUM1 PUF domain R5-DWV was 3.79 log2 enrichment (interaction score).
Take “GGCUAGAACUAGUGGAUCCCCCGGCGCCCGGCGGCUCGAGCCCGGGUAAGUUUAAAUAGUCUGCAUGCCGCCGGGCGCCAUGCCUGCAGGUCGACUCUAGAAAACAUG”: the binding signal with PUM1 PUF domain R7-QFY is 2.24 log2 enrichment (interaction score).
On to “GGCUAGAACUAGUGGAUCCCCCGGCGCCCGGCGGCUCGAGCCCGGGUAAGUGUCAAUAGUCUGCAUGCCGCCGGGCGCCAUGCCUGCAGGUCGACUCUAGAAAACAUG”, for which the binding signal with PUM1 PUF domain R5-AGR is 3.47 log2 enrichment (interaction score).
As to “GGCUAGAACUAGUGGAUCCCCCGGCGCCCGGCGGCUCGAGCCCGGGUAAGUGAAAAUAGUCUGCAUGCCGCCGGGCGCCAUGCCUGCAGGUCGACUCUAGAAAACAUG”, the binding signal in the assay with PUM1 PUF domain R6-CFH is 4.34 log2 enrichment (interaction score).
